Sampled rows, rich in hits. Any-hit rate of the full collection: about 4.1%.
ALR H2O2 inh: blocks human ALR sulfhydryl oxidase activity; AID 485317; purified ALR, DTT oxidation, H2O2 HRP-luminol luminescence; actives 3.8% (n = 290,000); inhibition, % (test concentration not listed); P55789;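 active means mean replicate inhibition above about 79%, with every replicate also reaching it, limit read from the data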
Target sequence (P55789 whole entry, looked up): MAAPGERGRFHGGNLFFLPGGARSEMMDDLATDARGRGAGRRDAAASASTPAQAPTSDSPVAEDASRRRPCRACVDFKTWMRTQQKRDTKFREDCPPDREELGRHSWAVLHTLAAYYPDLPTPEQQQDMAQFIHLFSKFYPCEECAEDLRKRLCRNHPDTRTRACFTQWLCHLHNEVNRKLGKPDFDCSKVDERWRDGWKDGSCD
PfM18AAP inh-1: blocks P. falciparum M18 aspartyl aminopeptidase. recombinant PfM18AAP, H-Glu-NHMec fluorogenic cleavage. inhibition, % at 7.35 µM. actives 1.2% (n = 290,000);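 active means inhibition above the campaign mean inhibition over all tested compounds plus 3 SD, cut at about 28% in these data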;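 further: 0% = plate median of test compound wells and 100% = 2 mM ZnCl2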
IDE inh: cellular human IDE inhibition; HEK cells, FAbetaB cleavage, fluorescence polarization; inhibition, % at 5.59 µM; actives 0.41% (n = 320,000); AID 434962; P14735;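 active means percent inhibition above the average of all tested compounds plus 3 SD, set per screening campaign, cut at about 16% in these data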;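 further: IDE supplied by intact live HEK cells; FP after avidin binding of uncleaved biotin substrate so inhibition keeps polarization high; 0% = DMSO wells and 100% = 60 µM reference IDE inhibitor Ii1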
PolyA inh: yeast polyadenylation inhibition; S. cerevisiae SKY197-pL101 polyadenylation reporter, beta-gal luminescence; efflux-impaired pdr1/pdr3 knockout yeast; score 100 = 6 SD above DMSO; activity score, % at 12 µM; actives 0.02% (n = 300,000);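 active means lowest replicate activity score at least 50, where 100 means six control SD above control mean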;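 further: yeast exposed to compound for 9 h at 30 °C; higher score means more reporter readthrough which indicates perturbed polyadenylation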
IDE cell activ: activators of human insulin-degrading enzyme in cells; P14735; HEK cells, FAbeta-B cleavage, fluorescence polarization; 0% vehicle, 100% cell-free pure enzyme wells; activation, % at 5.96 µM; actives 0.073% (n = 340,000);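 active means activation above the mean of all tested compounds plus 3 SD, set per screening campaign, cut at about 17% in these data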
CaV13 FRET inh: Disruptors of the CACNA1D IQ motif to Ca2+-dependent inactivation inhibitor domain association, primary screening, Förster resonance energy transfer in intact living …; HEK cells, CFP/YFP FRET ICDI-IQ, plate reader, 10 min; percent FRET-ratio fall versus neutral wells; inhibition, % at 12.3 µM; actives 0.098% (n = 340,000);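 active means mean replicate inhibition of at least 30% and at least 1% of replicates passing that level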;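 further: 0% = median of the neutral control wells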
PfM18AAP inh-2: PfM18AAP inhibition, confirmation; shares compounds with PfM18AAP inh-1; recombinant PfM18AAP, H-Glu-NHMec fluorogenic cleavage; inhibition, % at 7.35 µM; actives 28% (n = 2,400); AID 2170;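 active means mean inhibition over replicate wells above the hit cutoff set for the earlier primary screen, cut at about 29% in these data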;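 further: 0% = median of test compound wells and 100% = 2 mM ZnCl2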
CTSL1 confirm: counter-screen for PFM18AAP inhibitors: confirmation of human cathepsin L inhibitors; shares compounds with PfM18AAP inh-1; 2,400 tested, under 10 active; inhibition, % at 5.96 µM; purified cathepsin L1, Z-Leu-Arg-MCA fluorescence;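 active means average inhibition across replicates above the hit cutoff set in the earlier primary screen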;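 further: 0% = median of test compound wells and 100% = Z-Phe-Ala-diazomethylketone 1 µM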
Target sequence (P07711 whole entry, looked up): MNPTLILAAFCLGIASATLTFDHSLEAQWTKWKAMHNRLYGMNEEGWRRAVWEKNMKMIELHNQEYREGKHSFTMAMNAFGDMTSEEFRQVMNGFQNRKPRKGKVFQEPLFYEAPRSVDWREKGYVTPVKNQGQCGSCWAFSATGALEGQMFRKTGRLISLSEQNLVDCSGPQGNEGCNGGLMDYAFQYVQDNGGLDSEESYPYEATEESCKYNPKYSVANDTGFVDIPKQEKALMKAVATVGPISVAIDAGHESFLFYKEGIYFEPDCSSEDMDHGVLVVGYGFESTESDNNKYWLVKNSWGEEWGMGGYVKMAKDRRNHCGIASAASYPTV
* marks the source's active call; other numbers are inactive results; ? = inconclusive; · = no result given.

SMILES	ALR H2O2 inh	PfM18AAP inh-1	IDE inh	PolyA inh	IDE cell activ	CaV13 FRET inh	PfM18AAP inh-2	CTSL1 confirm
CCOC(=O)Cc1csc(NC(=O)NC2(C(F)(F)F)Oc3ccc(Cl)cc3O2)n1 (stereo not drawn)	?	97*	-3	3	-4	-7	73*	-2
Cc1cc(NN)nc(NS(=O)(=O)c2ccccc2Cl)n1	36	39*	5	7	4	-21	-2	2
Cc1cc(NC(=O)CN2CCN(c3ccc(O)cc3)CC2)no1	99*	35*	2	4	1	-3	-13	1
CN1C(=O)CC(NNC(=O)c2ccccc2)C1=O (stereo not drawn)	·	-9	9	17	-2	-5	·	·
O=C(O)c1ccc(N/N=C/c2c(F)cccc2Cl)cc1	42	39*	-4	-6	3	-4	-9	5
CCN1CCN(c2nc(S(=O)(=O)c3ccc(C)cc3)c(Cl)s2)CC1	-9	-1	-1	-13	2	-6	·	·
Cc1noc(NS(=O)(=O)c2ccc(NS(=O)(=O)c3ccc(Cl)cc3)cc2)c1C	5	·	2	·	1	-18	·	·
CC1CCCN(C(=O)C(=O)Nc2ccc3nc4n(c(=O)c3c2)CCCCC4)C1 (stereo not drawn)	-8	6	-1	-5	1	-6	·	·
Cc1noc(C)c1NC(=O)Nc1cccc2c1O[C@H](CN(C)C(=O)Nc1ccc(C(F)(F)F)cc1)[C@@H](C)CN([C@H](C)CO)C2=O	-1	·	-2	·	0	-4	·	·
COc1ccc(C2=CC(=O)C=CC2=O)cc1	·	56*	·	-35	·	·	62*	-3
Cc1cc(=S)[nH]c(=S)[nH]1	61	38*	7	8	-10	-1	-9	5
O=C(NNC(=O)c1ccc2ccccc2c1O)NC1CCCCC1	73	49*	·	15	3	·	7	-1
O=C(NNc1nccc(C(F)(F)F)n1)Nc1cccc(Cl)c1	-1	46*	-1	-18	3	·	14	-2
CCN(CC)CCn1c2c(c(SCC(=O)Nc3ccc4c(c3)OCCO4)nc1=O)CCC2	-353	·	4	31	2	-4	·	·
COC(=O)[C@H](C)N(Cc1ccc(Cl)c(Cl)c1)S(=O)(=O)CCN1CCN(c2ccccc2)CC1	·	·	·	·	1	-3	·	·
O=C1[C@@H]2Cc3c([nH]c4ccccc34)C(c3ccccc3)N2C(=O)CN1CCO (stereo partly drawn)	54	2	4	19	-4	-4	·	·
Nc1nc(Sc2ccc([N+](=O)[O-])cc2[N+](=O)[O-])n[nH]1	-5	57*	3	2	7	-3	56*	1
CCn1c(CCNC(=O)c2ccc(Cl)c(Cl)c2)nnc1SCCOc1ccc(OC)cc1	0	-2	6	0	-3	-5	·	·
O=C1CCCC2=C1C(c1ccc(O)c(O)c1)Nc1ccc3ncccc3c12 (stereo not drawn)	99*	78*	-5	11	-4	-1	78*	1
CC(C)NC(=S)NC(=O)c1ccc(Cl)cc1Cl	3	-3	0	-5	0	-6	·	·
COc1ccc(S(=O)(=O)N2CCN(CC(=O)c3ccc(O)c(O)c3)CC2)cc1	99*	72*	2	2	1	-7	41*	0
COc1cc(O)c2c(=O)c3c(O[C@H]4O[C@@H](CO)[C@H](O)[C@@H](O)[C@@H]4O)ccc(O)c3oc2c1	39	·	8	·	2	-11	·	·
CCOc1ccc(NC(=O)[C@@H]2CCCN2C(=O)c2cccs2)cc1S(=O)(=O)N1CCOCC1	0	·	-4	·	6	-4	·	·
Cc1ccn2c(C(=O)NNC(=O)Nc3ccc(Cl)cc3)c(C)nc2c1	?	64*	·	·	0	·	48*	-4
C=C(C)CNC(=O)c1ccc2nc(Cc3ccc(OC)cc3)oc2c1	·	1	5	-18	8	-2	·	·
SMILES	ALR H2O2 inh	PfM18AAP inh-1	IDE inh	PolyA inh	IDE cell activ	CaV13 FRET inh	PfM18AAP inh-2	CTSL1 confirm
CC(C)c1ccc(NC2CCCN(C(=O)c3cc(C(C)C)[nH]n3)C2)cc1 (stereo not drawn)	·	5	·	-2	-2	-6	·	·
CCCCn1c(N)c(N(Cc2ccccc2OC)C(=O)c2cc(CC)c(C)s2)c(=O)[nH]c1=O	0	·	-2	·	6	-2	·	·
O=C(O)C1OC(Oc2c(-c3ccc(O)c(O)c3)oc3cc(O)cc(O)c3c2=O)C(O)C(O)C1O (stereo not drawn)	99*	65*	5	0	·	·	43*	4
Cc1c(C(=O)O)cccc1-c1ccc(/C=N/n2cnnc2)o1	·	35*	2	9	6	-4	-1	-3
CC(C)CC1=NN2C(=N)/C(=C\c3coc4ccccc4c3=O)C(=O)N=C2S1	·	4	·	?	-32	-15	·	·
NC(=O)C(=CNc1nc(-c2ccc(Cl)c(Cl)c2)cs1)C(N)=O	·	69*	·	·	·	·	53*	-2
COC(=O)CN(n1cnnc1)S(=O)(=O)c1ccccc1Cl	-6	87*	1	-13	-2	·	77*	-5
COC(=O)[C@]12C[C@H](CC(=O)NCCc3ccccc3OC)C(=O)N(Cc3ccccc3)C1=C[C@H](C1CCCC1)O[C@@H]2C	·	·	·	·	·	-9	·	·
CCOC(=O)C1=C(O)/C(=C\c2ccc(CNC(=O)C(=O)Nc3ccccc3)o2)N=C1C	-6	23	3	6	-5	·	·	·
O=C(NNc1ccccc1[N+](=O)[O-])Nc1ccc(F)cc1	·	38*	-3	-2	1	-6	1	4
S=c1[nH]nc(Cc2c[nH]c3ccccc23)o1	54	5	-7	13	5	·	·	·
O=C(NNc1cccc(Cl)n1)Nc1ccccc1Cl	·	50*	4	-5	-4	-6	34*	-3
COc1cccc(C(=O)NC(=S)Nn2cnnc2)c1OC	-4	73*	-4	2	-3	-5	60*	-9
COc1ccc(NC(=O)CSC2=NCCN2)cc1	·	13	-1	-7	7	-7	·	·
S=C(Nc1ccccc1)Nn1cnnc1	·	65*	1	-3	3	-18	61*	5
O=C(NNc1cccc(Cl)n1)Nc1ccc(F)cc1	7	52*	3	5	0	-6	44*	-2
CC(C)N=c1scc(-c2cccs2)n1/N=C/c1ccc(O)c(O)c1O	88*	39*	4	·	-4	-6	-40	-3
O=C(c1ccc(Cl)cc1Cl)C1(n2cncn2)Oc2ccccc2C1O (stereo not drawn)	·	36*	6	-71	-5	-5	4	-4
Cc1cccnc1Nc1nc(-c2ccc(O)c(O)c2)cs1	99*	79*	3	7	-4	-10	55*	4
NC(=O)COC(=O)CCCc1c[nH]c2ccccc12	69	-4	3	-11	3	·	·	·

Bioassay records as filed in PubChem.
